A word on the inhibition: it is the change of the read-out against control, counted positive when it falls.

In ChEMBL document CHEMBL1961873, “Compounds: GSK PKIS; Assays: Nanosyn kinase panel” (2012) one finds inhibition data, which are given here for seven molecules.

In experiment [1] the target is Leukocyte tyrosine kinase receptor (Homo sapiens) (UniProt P29376). As to conditions: at 1 µM.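 Further: each value is the mean inhibition of LTK.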
Experiment [2] deals with Tyrosine-protein kinase Lyn (Homo sapiens) (UniProt P07948). To be noted: at 0.1 µM.
Sequence of Tyrosine-protein kinase Lyn (Homo sapiens) (P07948 2-512 limits assumed): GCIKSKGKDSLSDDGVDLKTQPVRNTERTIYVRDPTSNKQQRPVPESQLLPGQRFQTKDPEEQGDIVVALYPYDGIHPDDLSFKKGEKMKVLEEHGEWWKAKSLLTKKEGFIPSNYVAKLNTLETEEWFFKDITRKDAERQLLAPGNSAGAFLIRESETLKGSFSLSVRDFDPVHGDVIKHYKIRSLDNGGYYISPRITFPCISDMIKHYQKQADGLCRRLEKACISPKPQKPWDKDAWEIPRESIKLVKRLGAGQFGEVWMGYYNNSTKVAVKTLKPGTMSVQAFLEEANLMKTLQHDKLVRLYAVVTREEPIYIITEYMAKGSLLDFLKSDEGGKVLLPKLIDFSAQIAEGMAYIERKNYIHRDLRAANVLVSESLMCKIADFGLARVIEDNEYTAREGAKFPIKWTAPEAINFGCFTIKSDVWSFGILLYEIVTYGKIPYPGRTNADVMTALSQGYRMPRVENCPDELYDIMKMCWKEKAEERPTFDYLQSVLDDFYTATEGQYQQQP
For experiment [3] the target is unchanged. To be noted: at 1 µM.
For experiment [4] the target is unchanged. As to conditions: at 0.1 µM. This is another data set of the same source.
Experiment [5] has the same target. To be noted: at 1 µM. The source holds these as a separate data set.
Experiment [6] concerns the target T1, Tyrosine-protein kinase Mer (Homo sapiens) (UniProt Q12866).
T1 sequence (whole entry): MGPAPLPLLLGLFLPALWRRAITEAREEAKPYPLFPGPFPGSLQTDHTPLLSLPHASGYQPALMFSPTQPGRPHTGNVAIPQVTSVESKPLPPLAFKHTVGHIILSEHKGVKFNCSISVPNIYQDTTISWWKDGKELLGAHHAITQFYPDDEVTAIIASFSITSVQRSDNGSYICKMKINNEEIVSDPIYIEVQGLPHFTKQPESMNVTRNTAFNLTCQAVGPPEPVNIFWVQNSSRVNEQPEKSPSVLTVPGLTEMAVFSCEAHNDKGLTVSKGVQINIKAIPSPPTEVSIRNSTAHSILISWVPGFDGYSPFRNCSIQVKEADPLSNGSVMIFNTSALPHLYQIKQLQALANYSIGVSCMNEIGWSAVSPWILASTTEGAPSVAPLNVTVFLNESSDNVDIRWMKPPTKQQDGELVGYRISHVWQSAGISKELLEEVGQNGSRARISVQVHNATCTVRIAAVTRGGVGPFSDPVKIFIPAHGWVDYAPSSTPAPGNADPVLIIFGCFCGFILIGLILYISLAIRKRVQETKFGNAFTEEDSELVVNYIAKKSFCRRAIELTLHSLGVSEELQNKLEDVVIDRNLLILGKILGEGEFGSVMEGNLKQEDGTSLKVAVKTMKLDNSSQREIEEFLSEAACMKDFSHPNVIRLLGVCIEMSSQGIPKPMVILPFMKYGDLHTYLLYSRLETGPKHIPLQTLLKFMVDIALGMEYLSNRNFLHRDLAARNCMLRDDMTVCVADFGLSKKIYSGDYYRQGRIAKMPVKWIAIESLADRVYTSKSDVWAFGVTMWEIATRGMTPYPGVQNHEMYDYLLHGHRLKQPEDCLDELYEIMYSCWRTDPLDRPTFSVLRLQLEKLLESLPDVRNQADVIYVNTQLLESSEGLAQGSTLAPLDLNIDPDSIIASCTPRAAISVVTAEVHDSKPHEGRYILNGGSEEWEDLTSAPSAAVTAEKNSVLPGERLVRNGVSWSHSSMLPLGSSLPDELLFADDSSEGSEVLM
As to conditions: at 0.1 µM.

In experiment [7] the target is T1, Tyrosine-protein kinase Mer (Homo sapiens). To be noted: at 1 µM.
For experiment [8], the target named is Hepatocyte growth factor receptor (Homo sapiens) (UniProt P08581). As to conditions: at 0.1 µM.
Sequence of Hepatocyte growth factor receptor (Homo sapiens) (P08581 whole entry): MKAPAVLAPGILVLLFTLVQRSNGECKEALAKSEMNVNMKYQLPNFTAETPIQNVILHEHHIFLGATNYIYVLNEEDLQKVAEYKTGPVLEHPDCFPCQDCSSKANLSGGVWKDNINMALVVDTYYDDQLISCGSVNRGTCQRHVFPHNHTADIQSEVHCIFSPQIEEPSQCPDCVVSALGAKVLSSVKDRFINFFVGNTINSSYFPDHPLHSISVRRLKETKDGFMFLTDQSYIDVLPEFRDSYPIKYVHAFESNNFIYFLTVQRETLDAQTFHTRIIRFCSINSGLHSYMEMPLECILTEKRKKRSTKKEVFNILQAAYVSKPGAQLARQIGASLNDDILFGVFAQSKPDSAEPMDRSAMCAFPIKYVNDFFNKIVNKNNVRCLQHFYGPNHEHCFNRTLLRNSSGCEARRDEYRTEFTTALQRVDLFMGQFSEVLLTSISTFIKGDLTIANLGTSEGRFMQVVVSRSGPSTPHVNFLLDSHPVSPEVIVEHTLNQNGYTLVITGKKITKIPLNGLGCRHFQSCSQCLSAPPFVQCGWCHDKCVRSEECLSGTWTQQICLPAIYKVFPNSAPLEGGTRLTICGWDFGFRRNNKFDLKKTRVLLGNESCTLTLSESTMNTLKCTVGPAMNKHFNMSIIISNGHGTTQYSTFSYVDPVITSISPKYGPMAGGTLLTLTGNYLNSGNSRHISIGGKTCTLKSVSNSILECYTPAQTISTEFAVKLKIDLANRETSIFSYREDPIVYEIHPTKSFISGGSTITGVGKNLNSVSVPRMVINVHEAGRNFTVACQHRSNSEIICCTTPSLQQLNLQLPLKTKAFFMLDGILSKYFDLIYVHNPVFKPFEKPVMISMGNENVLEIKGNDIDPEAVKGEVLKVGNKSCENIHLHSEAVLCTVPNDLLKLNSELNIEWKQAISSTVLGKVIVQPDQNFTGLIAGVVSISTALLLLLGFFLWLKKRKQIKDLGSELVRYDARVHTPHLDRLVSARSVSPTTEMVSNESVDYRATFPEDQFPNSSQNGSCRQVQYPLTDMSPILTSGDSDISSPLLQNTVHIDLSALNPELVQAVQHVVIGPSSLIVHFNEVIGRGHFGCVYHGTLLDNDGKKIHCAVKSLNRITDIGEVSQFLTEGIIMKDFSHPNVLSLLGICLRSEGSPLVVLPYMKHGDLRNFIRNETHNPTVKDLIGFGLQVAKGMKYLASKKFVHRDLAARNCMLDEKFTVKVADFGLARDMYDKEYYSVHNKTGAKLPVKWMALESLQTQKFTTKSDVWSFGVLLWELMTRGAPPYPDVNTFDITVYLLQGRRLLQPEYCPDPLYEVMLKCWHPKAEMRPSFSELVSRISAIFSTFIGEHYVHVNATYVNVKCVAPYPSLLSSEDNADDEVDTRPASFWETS
Experiment [9] has the same target. To be noted: at 1 µM.
For experiment [10], the target named is T2, Muscle, skeletal receptor tyrosine-protein kinase (Homo sapiens) (UniProt O15146).
T2 sequence (whole entry): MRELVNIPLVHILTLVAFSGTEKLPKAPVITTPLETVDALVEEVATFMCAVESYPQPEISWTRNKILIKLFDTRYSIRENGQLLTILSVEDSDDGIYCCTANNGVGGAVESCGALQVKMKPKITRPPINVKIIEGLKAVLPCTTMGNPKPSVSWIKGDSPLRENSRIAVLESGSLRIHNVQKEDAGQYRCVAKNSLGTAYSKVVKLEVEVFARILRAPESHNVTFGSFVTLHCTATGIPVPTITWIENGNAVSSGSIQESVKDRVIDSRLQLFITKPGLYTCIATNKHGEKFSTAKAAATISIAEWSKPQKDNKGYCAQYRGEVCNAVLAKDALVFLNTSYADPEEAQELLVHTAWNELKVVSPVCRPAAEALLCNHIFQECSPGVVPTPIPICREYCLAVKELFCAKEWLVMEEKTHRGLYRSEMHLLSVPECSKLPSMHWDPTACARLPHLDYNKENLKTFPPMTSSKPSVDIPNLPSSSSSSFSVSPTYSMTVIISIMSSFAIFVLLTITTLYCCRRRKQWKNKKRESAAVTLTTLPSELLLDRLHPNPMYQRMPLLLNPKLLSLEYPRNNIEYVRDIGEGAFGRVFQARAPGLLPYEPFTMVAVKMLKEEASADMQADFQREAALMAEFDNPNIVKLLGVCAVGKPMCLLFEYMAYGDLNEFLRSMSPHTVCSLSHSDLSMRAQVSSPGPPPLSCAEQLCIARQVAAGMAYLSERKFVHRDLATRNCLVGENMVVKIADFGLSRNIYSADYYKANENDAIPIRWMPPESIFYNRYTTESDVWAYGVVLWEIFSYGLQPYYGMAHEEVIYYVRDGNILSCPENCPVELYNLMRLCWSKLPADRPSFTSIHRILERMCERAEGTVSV
To be noted: at 0.1 µM.

Experiment [11] concerns the target T2, Muscle, skeletal receptor tyrosine-protein kinase (Homo sapiens). As to conditions: at 1 µM.
Experiment [12] deals with Platelet-derived growth factor receptor alpha (Homo sapiens) (UniProt P16234). To be noted: at 0.1 µM.
Sequence of Platelet-derived growth factor receptor alpha (Homo sapiens) (P16234 whole entry): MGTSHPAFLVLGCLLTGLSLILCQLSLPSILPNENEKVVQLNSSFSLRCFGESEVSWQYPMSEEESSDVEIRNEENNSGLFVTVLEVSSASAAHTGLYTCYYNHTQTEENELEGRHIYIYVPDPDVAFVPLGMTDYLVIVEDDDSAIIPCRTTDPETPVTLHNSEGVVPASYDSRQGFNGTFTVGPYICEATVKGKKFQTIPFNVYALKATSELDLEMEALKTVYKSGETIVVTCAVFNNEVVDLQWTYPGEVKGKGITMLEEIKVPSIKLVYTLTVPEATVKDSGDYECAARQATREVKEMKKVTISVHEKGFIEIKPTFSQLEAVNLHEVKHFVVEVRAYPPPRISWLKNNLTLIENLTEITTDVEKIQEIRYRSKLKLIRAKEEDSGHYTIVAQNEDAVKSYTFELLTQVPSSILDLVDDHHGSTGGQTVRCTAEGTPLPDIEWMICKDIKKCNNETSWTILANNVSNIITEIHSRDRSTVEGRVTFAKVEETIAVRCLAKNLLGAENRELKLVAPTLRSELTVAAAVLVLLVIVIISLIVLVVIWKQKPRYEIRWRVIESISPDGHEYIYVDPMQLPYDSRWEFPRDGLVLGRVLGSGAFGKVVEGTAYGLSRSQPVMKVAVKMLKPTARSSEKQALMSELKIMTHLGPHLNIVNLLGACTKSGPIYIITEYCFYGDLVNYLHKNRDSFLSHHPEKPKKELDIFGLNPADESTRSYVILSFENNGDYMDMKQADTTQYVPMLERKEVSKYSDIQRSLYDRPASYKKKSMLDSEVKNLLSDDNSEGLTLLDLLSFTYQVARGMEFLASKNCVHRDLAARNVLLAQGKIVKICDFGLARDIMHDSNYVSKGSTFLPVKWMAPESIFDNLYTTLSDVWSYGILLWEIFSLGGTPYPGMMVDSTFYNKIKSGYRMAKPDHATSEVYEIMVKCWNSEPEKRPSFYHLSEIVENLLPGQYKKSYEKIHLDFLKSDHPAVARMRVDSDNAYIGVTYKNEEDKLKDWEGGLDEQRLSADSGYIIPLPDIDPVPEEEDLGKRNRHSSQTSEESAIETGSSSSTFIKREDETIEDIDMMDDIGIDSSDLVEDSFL
Experiment [13] has the same target. To be noted: at 1 µM.
Experiment [14] relates to Platelet-derived growth factor receptor alpha (Homo sapiens), P16234 [D842V]. As to conditions: at 0.1 µM.
For experiment [15] the test system is unchanged. As to conditions: at 1 µM.
Experiment [16] concerns Platelet-derived growth factor receptor alpha (Homo sapiens), P16234 [T674I]. To be noted: at 0.1 µM.
Sequence of Platelet-derived growth factor receptor alpha (Homo sapiens), P16234 [T674I] (P16234 whole entry T674I): as the sequence (P16234 whole entry) above, with T674I counted along it
For experiment [17] the test system is unchanged. As to conditions: at 1 µM.
Experiment [18] relates to Platelet-derived growth factor receptor alpha (Homo sapiens), P16234 [V561D]. As to conditions: at 0.1 µM.
Experiment [19] has the same test system. To be noted: at 1 µM.
Experiment [20] addresses Platelet-derived growth factor receptor beta (Homo sapiens) (UniProt P09619). To be noted: at 0.1 µM.

SMILES strings stand for the structures.

Sequence of Leukocyte tyrosine kinase receptor (Homo sapiens) (P29376 whole entry): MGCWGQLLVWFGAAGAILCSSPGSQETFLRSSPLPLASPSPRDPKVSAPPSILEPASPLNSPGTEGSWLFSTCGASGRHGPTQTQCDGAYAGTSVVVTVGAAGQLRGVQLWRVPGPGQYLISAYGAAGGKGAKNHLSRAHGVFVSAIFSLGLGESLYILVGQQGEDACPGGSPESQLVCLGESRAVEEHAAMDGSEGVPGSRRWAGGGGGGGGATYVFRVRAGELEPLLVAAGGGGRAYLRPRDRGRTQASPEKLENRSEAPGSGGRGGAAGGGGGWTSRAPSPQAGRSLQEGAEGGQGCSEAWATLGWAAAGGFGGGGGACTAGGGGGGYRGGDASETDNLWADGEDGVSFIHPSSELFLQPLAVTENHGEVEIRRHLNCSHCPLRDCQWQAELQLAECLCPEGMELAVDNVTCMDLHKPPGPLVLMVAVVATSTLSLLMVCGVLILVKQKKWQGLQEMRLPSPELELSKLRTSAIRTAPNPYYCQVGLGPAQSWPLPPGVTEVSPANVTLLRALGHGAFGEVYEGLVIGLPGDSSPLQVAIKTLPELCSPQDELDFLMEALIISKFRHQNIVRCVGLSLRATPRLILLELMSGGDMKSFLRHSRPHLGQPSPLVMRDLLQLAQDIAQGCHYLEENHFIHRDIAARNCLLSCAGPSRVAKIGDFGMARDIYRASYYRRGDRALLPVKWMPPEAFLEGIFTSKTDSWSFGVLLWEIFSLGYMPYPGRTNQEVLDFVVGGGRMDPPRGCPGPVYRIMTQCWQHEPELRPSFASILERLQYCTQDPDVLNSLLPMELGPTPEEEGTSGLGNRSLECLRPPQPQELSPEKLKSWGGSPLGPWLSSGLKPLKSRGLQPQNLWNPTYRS

Regarding `Cc1cc(-c2ccccn2)cc(C)c1/C=C/c1cncc(-c2nn[nH]n2)c1`, the inhibition in [1] was 4.93%; in [2], 3.33%; in experiment [3], 14%; in experiment [4], 0.35%; in experiment [5] it was 9.56%; in experiment [6], -0.39%. Further, the inhibition in experiment [7] came to 3.73%; in experiment [8] it was 2.88%; in experiment [9], 4.32%; in [10], 3.02%; in [11] it was 5.02%; in experiment [12], 4.62%. Further, the inhibition is 15.4% in [13]; -0.56% in [14]; 2.51% in [15]; 4.3% in experiment [16]; 8.72% in experiment [17]; 3.13% in [18]. In addition, the inhibition in experiment [19] was determined as 7.97%; in experiment [20], 4.53%.

For `CS(=O)(=O)CCNCc1nc(-c2ccc3ncnc(Nc4ccc(OCc5cccc(C(F)(F)F)c5)cc4)c3c2)cs1`, the inhibition in [1] was determined as 3.87%; in experiment [2] it was 2.63%; in experiment [3] it was 2.07%; in [4], 2.44%; in [5] it was 1.23%; in experiment [6], 3.74%. In addition, the inhibition amounted to 5.41% in [7]; 4.81% in experiment [8]; 2.51% in [9]; 1.29% in experiment [10]; 5.88% in [11]; 5.06% in experiment [12]. Moreover, the inhibition in experiment [13] was 13.7%; in experiment [14] it was -0.28%; in experiment [15], 1.79%; in experiment [16] it was 5.99%; in experiment [17] it was 15.7%; in experiment [18], 4.8%. In addition, the values for the inhibition in [19] and in [20] were 20.4% and 6.68%, respectively.

Take `NS(=O)(=O)c1ccc(-c2cc3ccncc3cc2OCc2ccccc2)cc1`: the inhibition in experiment [1] was 14.8%; in [2], 5.43%; in experiment [3], 8.06%; in experiment [4], 4.33%; in experiment [5] it was 5.23%; in experiment [6], 0.4%. For the same molecule, the inhibition stood at 1.77% in experiment [7]; 9.74% in experiment [8]; 5.85% in [9]; 1.45% in experiment [10]; 0.07% in experiment [11]; 8.15% in experiment [12]. For the same molecule, the inhibition came out at 13.2% in experiment [13]; 0.32% in experiment [14]; 4.83% in [15]; 3.46% in [16]; 9.33% in [17]; 3.67% in [18]. Further, the inhibition is 6.32% in experiment [19] and 3.66% in [20].

For the molecule `NC(=O)c1cccc(Nc2nccc(Nc3cccc(F)c3)n2)c1`, the inhibition in experiment [1] came to 6.92%; in experiment [2] it was 3.6%; in experiment [3], 36.1%; in experiment [4], 2.42%; in experiment [5] it was 30.6%; in [6], 0.08%. Further, the inhibition in experiment [7] came to 4.99%; in experiment [8], 7.98%; in [9], 9.64%; in [10] it was 0.8%; in experiment [11], 7.74%; in [12], 7.13%. The inhibition was 43.4% in [13]; 1.84% in experiment [14]; 33.6% in experiment [15]; 0.83% in experiment [16]; 5.92% in experiment [17]; 6.64% in experiment [18]. In addition, the values for the inhibition in experiment [19] and in [20] were 46% and 11.5%, respectively.

Regarding `CS(=O)(=O)Nc1cccc(-c2ccc3c(NC(=O)C4CC4)n[nH]c3c2)c1`, the inhibition was 1.06% in experiment [1]; 1.17% in [2]; 1.49% in [3]; 0.4% in [4]; -0.21% in experiment [5]; 1.36% in experiment [6]. Moreover, the inhibition in [7] amounted to 1.01%; in experiment [8] it was 5.25%; in experiment [9], 1.91%; in experiment [10], 0.75%; in experiment [11] it was 3.16%; in [12], 3.7%. Moreover, the inhibition was 13.2% in [13]; 4.33% in experiment [14]; 8.89% in [15]; 0.91% in experiment [16]; -1.66% in [17]; 1.13% in [18]. For the same molecule, the inhibition in experiment [19] was 6.51%; in [20], -2.19%.

As for `NC(=O)c1sc(-n2cnc3ccccc32)cc1OCc1ccccc1Br`, the inhibition stood at 6.11% in experiment [1]; 4.01% in experiment [2]; 6.01% in experiment [3]; 1.96% in experiment [4]; 3.34% in [5]; 1.26% in experiment [6]. The inhibition in experiment [7] is 2.98%; in experiment [8] it was 3.2%; in experiment [9], 6.5%; in [10], 3.93%; in [11] it was 7.28%; in experiment [12], 6.48%. For the same molecule, the inhibition in [13] was 15.4%; in experiment [14] it was 4.15%; in experiment [15], 6.85%; in [16], 2.52%; in experiment [17], 5.25%; in experiment [18], 5.2%. Also, the inhibition in experiment [19] stood at 9.55%; in experiment [20] it was 4.3%.

On to `O=C1Nc2ccc(-c3cccnc3)cc2C1=Cc1cc(Br)c(O)c(Br)c1`, for which the inhibition in [1] was 23%; in [2] it was 2.95%; in [3] it was 11.1%; in experiment [4], 1.54%; in experiment [5] it was 9.06%; in [6], 1.25%. Further, the inhibition in experiment [7] is 2.23%; in experiment [8], 2.89%; in experiment [9] it was 5.75%; in experiment [10], 3.42%; in [11], 5.67%; in [12] it was 10.2%. Besides, the inhibition in experiment [13] stood at 20.2%; in experiment [14], 4.65%; in [15], 12.5%; in experiment [16] it was 5.16%; in experiment [17], 5.71%; in experiment [18], 5.57%. In addition, the inhibition in experiment [19] is 23.6%; in experiment [20], 1.45%.
